In PubChem BioAssay:
Unmarked numbers belong to inactive results. No rule for the calls is given here.

Target: Pantothenate synthetase (Mycobacterium tuberculosis (strain ATCC 25618 / H37Rv)) (UniProt P9WIL5)
Assay: Recombinant Mtb pantothenate synthetase (PanC) inhibitors, coupled enzyme, confirmatory (AID 375);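 also: 0% = full reaction with vehicle and 100% = no enzyme background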
Conditions: coupled enzyme assay; at 10 µM, active compounds read high

Chain of Pantothenate synthetase (Mycobacterium tuberculosis (strain ATCC 25618 / H37Rv)) (P9WIL5 whole entry, looked up): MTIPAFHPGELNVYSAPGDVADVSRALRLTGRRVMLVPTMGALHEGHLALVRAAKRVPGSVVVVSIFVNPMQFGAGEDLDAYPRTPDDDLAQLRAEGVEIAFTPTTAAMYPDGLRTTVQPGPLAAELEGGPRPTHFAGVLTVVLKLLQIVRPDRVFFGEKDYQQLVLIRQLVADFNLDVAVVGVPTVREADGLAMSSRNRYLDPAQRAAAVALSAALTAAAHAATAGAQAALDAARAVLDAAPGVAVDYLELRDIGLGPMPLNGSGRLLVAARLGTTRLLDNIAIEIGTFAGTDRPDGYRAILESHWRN

Structure (SMILES)	inhibition [%]
COc1ccc(S(=O)(=O)NCCC(=O)NC2CCCCCCC2)cc1	0
CN(C)S(=O)(=O)c1ccc(S(=O)(=O)Nc2ccc3c(c2)oc2ccccc23)cc1	0
COC(=O)c1ccccc1NC(=O)c1ccc(-c2ccccc2F)o1	0
O=C(O)c1ccccc1Nc1cccc(C(F)(F)F)c1	2
CC(=O)N(C(C)=O)c1ncc2c([nH]c3ccccc32)c1C#N	0
CSc1nc(=NC(C)=O)ss1	0
CN(C)C(=O)N1CCN(C(=O)c2ccco2)CC1	0
COc1ccc(-c2cc3nc4n(c(=O)c3s2)CCC4)cc1	8
CC(O)c1cc2c(cc1NC(=O)c1cnn3c1NC(c1ccco1)CC3C(F)(F)F)OCO2 (stereo not given)	0
Cc1cc(Oc2ccc(Cl)cc2)nc(-c2ccccc2O)n1	7
CCOC(=O)N1CCC(NC(=O)c2cc(C(=O)NC3CCCC3)ccc2CO)CC1	1
Cc1nc(NCc2ccccn2)c2ccccc2n1	7
O=C1CCCc2c1cc(C(=O)NCc1ccco1)c(=O)n2-c1ccc(Cl)cc1	9
Clc1ccc(-c2nnc3sc(-c4ccc(Br)o4)nn23)cc1	0
CCCCC(=O)NCCc1ccc(S(N)(=O)=O)cc1	0
CC1CCCCC1NC(=O)CCCc1nc2ccccc2c(=O)[nH]1 (stereo not given)	0
COc1ccc(-c2cn3cc(C)ccc3n2)cc1OC	8
CCN(CCCc1ccccc1)CCCc1ccccc1	0
COc1cccc(NC(=O)CSc2nnc(-c3cccs3)n2C)c1	0
O=C(CSc1ccc(Cl)cc1)OCc1nnc(-c2ccccc2)o1	1

Structure (SMILES)	inhibition [%]
O=C(NC1CC1)C1CCC(=O)N1C1CCCC1 (stereo not given)	4
Cc1nnc(SCc2ccccc2)n1N	0
CS(=O)(=O)Nc1ccccc1C(=O)O	0
CC(C)n1c(=NC(=O)c2ccco2)c(C#N)cc2c(=O)n3ccccc3cc21	0
COC(=O)c1[nH]c2ccc(C)cc2c1NC(=O)CN1CCN(C(=O)c2ccccc2)CC1	4
COc1ccc2nc(NC(=O)CSc3nnc(-c4ccoc4C)n3C)sc2c1	2
COc1ccc(NS(=O)(=O)c2c(C)[nH]c(=O)[nH]c2=O)c(OC)c1	0
Cn1cnc2c1c(=O)[nH]c(=O)n2C	0
CCc1nnc(NC(=O)CSc2nnc(Cc3ccccc3)n2-c2ccc(OC)cc2)s1	7
CCOc1ccc(C2CC(c3ccccc3C)n3nc(N)nc3N2)cc1 (stereo not given)	0
CCOC(=O)CN1CC23C=CC(O2)C(C(=O)NC2CCCC2)C3C1=O (stereo not given)	3
N#Cc1cnc(SCC(=O)c2ccccc2)nc1N	2
CCOC(=O)Nc1ccc2c(c1)N(C(=O)OCCN(C)C)c1ccccc1CC2	3
COc1cccc(S(=O)(=O)Nc2cccnc2)c1	10
Cc1nc2sc(C(c3ccccc3)N3CCN(c4ccccc4F)CC3)c(O)n2n1 (stereo not given)	0
CC(C)=CCC(C)(C)C1OCCN1C(=O)c1ccccc1 (stereo not given)	2
CC(C)(O)C#Cc1ccc(C(=O)N2CCN(C(=O)c3ccco3)CC2)cc1	0
CCCCOc1ccccc1C1C(C(N)=O)=C(C)Nc2nnnn21 (stereo not given)	0
CCCC(=O)Nc1cc(-c2nnc(OC)c3ccccc23)ccc1N1CCOCC1	0
CCOC(=O)c1cc(CC)sc1NC(=O)COC	7
